Bioassay records (PubChem)
PLK1 PBD inh – qHTS for Inhibitors of PLK1-PDB (polo-like kinase 1 - polo-box domain): Primary Screen; Potency, µM, actives largely listed as inhibitors; Serine/threonine-protein kinase PLK1 (Homo sapiens), P53350; 2.8% of 360,000 active; Plk1 PBD binding of FITC phosphopeptide, fluorescence polarization; also: series mostly up to about 57 µM; nearly all actives have a fitted effect of over 65% in size
HP1b binding inh – HTS for Inhibitors of HP1-beta Chromodomain Interactions with Methylated Histone Tails | Potency, µM (titrated, usually from 114 µM), usual class: inhibitors | AlphaScreen HP1-beta / biotin-H3K9me3 peptide binding | 0.56% of 390,000 active; also: nearly all actives have a fitted effect of over 70% in size
Target sequence (P83916 whole entry, looked up): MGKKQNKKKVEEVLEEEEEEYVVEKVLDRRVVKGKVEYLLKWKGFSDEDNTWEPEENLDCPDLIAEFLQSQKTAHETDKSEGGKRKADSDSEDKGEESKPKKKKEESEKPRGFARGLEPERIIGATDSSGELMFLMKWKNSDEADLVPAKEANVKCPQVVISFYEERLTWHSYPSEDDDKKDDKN
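Compound inhibition of the preformed complex between 50 nM HP1-beta and 50 nM biotinylated H3K9me3 peptide was read by AlphaScreen. Buffer was PBS pH 7.4 with 0.01% Tween-20. Incubations ran 30 min at room temperature, with 10 ug/mL donor/acceptor beads.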
BAZ2B inh – qHTS Assay for Inhibitors of BAZ2B. Bromodomain adjacent to zinc finger domain protein 2B (Homo sapiens), Q9UIF8. AlphaScreen BAZ2B-H3K14Ac peptide displacement. Potency, µM (doses to about 114 µM), usual class: inhibitors. 4.4% of 360,000 active; also: nearly all actives have a fitted effect of over 60% in size
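BAZ2B 50 nM plus b-H3(5-23)K14Ac 50 nM, PBS pH 7.4/0.01% Tween-20, 30 min RT; compound added (max 110 uM), 30 min RT; streptavidin donor/Ni-chelate acceptor beads 10 ug/mL final, 20 min dark; AlphaScreen read.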
G9a block – qHTS Assay for Inhibitors of Histone Lysine Methyltransferase G9a; G9a H3K9 monomethylation, AlphaScreen, 2 h; Potency, µM (titrated, usually from 102 µM), most hits filed as inhibitors; 8.8% of 350,000 active; also: nearly all actives have a fitted effect of over 75% in size
Target sequence (Q96KQ7 913-1193 limits assumed): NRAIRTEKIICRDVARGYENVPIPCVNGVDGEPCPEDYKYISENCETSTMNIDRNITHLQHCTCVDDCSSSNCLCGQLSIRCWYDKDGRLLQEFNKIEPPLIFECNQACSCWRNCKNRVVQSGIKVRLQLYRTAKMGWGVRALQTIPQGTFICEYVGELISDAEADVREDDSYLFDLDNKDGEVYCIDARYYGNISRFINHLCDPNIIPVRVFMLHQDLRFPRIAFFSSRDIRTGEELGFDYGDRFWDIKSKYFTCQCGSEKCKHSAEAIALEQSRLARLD
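Enzyme 20 nM + cpd, 15 min RT; add b-H3K9 pep 500 nM / SAM 20 uM; 2 h RT; anti-H3K9me1 Ab 0.5 ug/mL + SA donor / anti-rabbit acceptor beads 20 ug/mL each, 10 min; AlphaScreen read.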
PI5P4Ka inh – qHTS for Inhibitors of phosphatidylinositol 5-phosphate 4-kinase (PI5P4K) | max response, % | PI5P4Kalpha enzyme, ADP-Glo luminescence, 60 min; stronger effect = lower value | 1.2% of 330,000 active | Phosphatidylinositol 5-phosphate 4-kinase type-2 alpha (Homo sapiens), P48426; active = max response of -50% or lower; inconclusive = between -30% and -50%; inactive = -30% or higher; also: value at the top dose of about 77 µM
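Luminescence from ADP-Glo served as readout of PI5P4Kalpha activity in a qHTS format. Reaction: enzyme, substrate, compound, ATP at 5 microM final, 60 min at RT.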
JMJD2A Tudor inh – qHTS Assay for Inhibitors of JMJD2A-Tudor Domain; Lysine-specific demethylase 4A (Homo sapiens), O75164; AlphaScreen JMJD2A-Tudor / H3K4me3 peptide binding; Potency, µM (top dose mostly 114 µM), usual class: inhibitors; 4.4% of 390,000 active; also: nearly all actives have a fitted effect of over 50% in size
A number is an active result; – = inactive; ? = inconclusive; · = not tested or not shown; [ ] = remark or other dose. In the library only some 12% were active in any assay of this set; here they are far more common. Unless noted, calls follow the shape of the dose curve; as a rule, active = well fitted curve in the direction sought with a large enough effect; inconclusive = small, poorly fitted or top-dose-only effect, or another doubt; inactive = no such curve, though single readings can be large; an effect the other way counts as inactive or inconclusive.

SMILES	PLK1 PBD inh	HP1b binding inh	BAZ2B inh	G9a block	PI5P4Ka inh	JMJD2A Tudor inh
CCCC(=O)N(C1CC(C)C(C#N)(C#N)C1(C#N)C#N)N(C)C (stereo not given)	6µM	–	–	7.1µM	–	–
CC12CCC(O)CC1=CCC1C2CCC2(C)C1CCC21CCC(=O)O1 (stereo not given)	–	–	–	–	–	–
COc1cc2c(=O)n(CCC(=O)NCC3CCCO3)c(=O)n(CC(=O)Nc3ccc(F)cc3)c2cc1OC (stereo not given)	–	–	–	–	–	–
CCC(=O)N1c2ccc(S(=O)(=O)CCC(=O)N3CCN(c4ccc(F)cc4)CC3)cc2CC1C (stereo not given)	·	–	·	?	·	–
CNCc1cn2cc(Cl)ccc2n1	27µM	–	–	–	–	–
O=C1CNC(=O)/C(=C/c2cccs2)N1	–	–	–	–	–	–
COc1ccc(C(=O)Nc2nnc(-c3ccccc3)s2)cc1	–	–	–	·	–	–
CC1NC(=O)NC1CCCCCC(=O)Nc1ccc(F)cc1 (stereo not given)	–	?	–	?	–	0.32µM
Cc1nc2c(c(C)c1CCC(=O)N1CCN(c3ccccc3)CC1)c(=O)n(C)c(=O)n2C	·	–	–	–	·	–
OCc1ccccc1N=c1ssnc1Cl	·	·	?	–[2.33 µM]	·	·
COc1ccc(Cl)cc1NC(=O)NCCn1c(=O)oc2ccc(C)cc21	·	–	–	–	·	–
Nc1nc(N)c2[nH]cnc2n1	–	–	·	·	–	–
Cc1ccccc1NC(=S)Nn1cnnc1	15µM	?	?	·	–	–
Cc1ccsc1C=C1C(=O)c2ccccc2C1=O	?	–	?	28.2µM	–	?
Cc1ccc2c(ccc[n+]2CC(=O)c2ccccc2)c1	–	–	–	–	–	–
O=C(CCc1ccccc1)NN1C(=O)C2C3C=CC(O3)C2C1=O (stereo not given)	–	–	–	10µM	–	–
CC1CCCCC1NC(=O)COc1ncnc2sccc12 (stereo not given)	–	–	–	–	–	–
Cc1cccc(-c2nc(Nc3cccc(O)c3)c3ccccc3n2)c1	–	–	–	–	–	–
Cc1ccc(C(=O)NCC(=O)OCC(=O)N(CC(C)C)c2c(N)n(Cc3ccccc3)c(=O)[nH]c2=O)cc1	–	–	–	?	–	–
CCc1ccc(OCC(=O)N(Cc2ccc(C)o2)C2CCS(=O)(=O)C2)cc1 (stereo not given)	·	–	–	–	·	56µM
CCOC(=O)C1CCN(S(=O)(=O)c2ccc3[nH]c4c(c3c2)CCCC4)CC1	?	?	?	?	–	22µM
Cc1cc(=O)[nH]c(Nc2cccc(F)c2)n1	–	–	–	–	–	–
Cc1ccc(S(=O)(=O)NC(C(=O)Oc2ccc3c(C(F)(F)F)cc(=O)oc3c2)c2ccccc2)cc1 (stereo not given)	–	–	–	7.08µM	–	–
N#C/C(=C\c1cccc([N+](=O)[O-])c1)C(=O)NCc1ccc(Cl)cc1	?	–	?	50µM	?	?
Cc1ccc(/C=C/c2nc3sc(C(=O)O)c(C)c3c(=O)[nH]2)cc1[N+](=O)[O-]	?	–	89µM	7.1µM	?	?
SMILES	PLK1 PBD inh	HP1b binding inh	BAZ2B inh	G9a block	PI5P4Ka inh	JMJD2A Tudor inh
CCSc1cc(C2C(C(=O)OC)=C(C)NC3=C2C(=O)CCC3)c(C)o1 (stereo not given)	–	?	?	7.08µM	–	?
COc1ccc(N2CCN(C(=O)COC(=O)CC(NC(N)=O)c3ccc(Cl)cc3)CC2)cc1 (stereo not given)	–	·	·	·	–	·
c1ccc(CCCN2CCN(c3ccccn3)CC2)cc1	–	?	?	40µM	–	25µM
CC(C)CN(CCCNC(=O)CN1N=C(c2ccccc2)CCC1=O)CC(C)C	·	–	–	–	·	–
O=C1C=CC2(C=C1)O[C@H](Cc1ccccc1)[C@@H](Cc1ccccc1)O2	9.5µM	–	·	·	–	–
COC(=O)C1=C(C)N(Cc2ccccc2)C(=NCC(C)C)N[C@H]1c1cccc(F)c1	–	–	?	–[12.7 µM]	–	25µM
Cc1ccc2c(c1)c1c(n2CC(O)CN2CCCCCC2)CCCC1 (stereo not given)	–	?	35µM	?	–	?
O=C(O)c1[nH]c2ccccc2c1C(c1cc(Cl)cc([N+](=O)[O-])c1O)c1c(C(=O)O)[nH]c2ccccc12	7.52µM	–	?	·	–	?
